Source: the supplement of paper PMC11732987, “Enantioselective OTUD7B fragment discovery through chemoproteomics screening and high-throughput optimisation” (Communications Chemistry, 2025)

Experiments:
Experiment in all cases: log2 ratio of Biotin-Ahx-Ub-VS probe labelling (fragment/DMSO); higher = less target engagement (more negative = stronger competition), active = hit call of the paper (q ≤ 0.05, log2 ratio ≤ -1)
Details in all cases: compound concentration: 200 uM; treatment time: 3 h
USP34 = USP34 (UniProt Q70CQ2)
Chain of USP34 (Q70CQ2 whole entry, the tested form may be a part): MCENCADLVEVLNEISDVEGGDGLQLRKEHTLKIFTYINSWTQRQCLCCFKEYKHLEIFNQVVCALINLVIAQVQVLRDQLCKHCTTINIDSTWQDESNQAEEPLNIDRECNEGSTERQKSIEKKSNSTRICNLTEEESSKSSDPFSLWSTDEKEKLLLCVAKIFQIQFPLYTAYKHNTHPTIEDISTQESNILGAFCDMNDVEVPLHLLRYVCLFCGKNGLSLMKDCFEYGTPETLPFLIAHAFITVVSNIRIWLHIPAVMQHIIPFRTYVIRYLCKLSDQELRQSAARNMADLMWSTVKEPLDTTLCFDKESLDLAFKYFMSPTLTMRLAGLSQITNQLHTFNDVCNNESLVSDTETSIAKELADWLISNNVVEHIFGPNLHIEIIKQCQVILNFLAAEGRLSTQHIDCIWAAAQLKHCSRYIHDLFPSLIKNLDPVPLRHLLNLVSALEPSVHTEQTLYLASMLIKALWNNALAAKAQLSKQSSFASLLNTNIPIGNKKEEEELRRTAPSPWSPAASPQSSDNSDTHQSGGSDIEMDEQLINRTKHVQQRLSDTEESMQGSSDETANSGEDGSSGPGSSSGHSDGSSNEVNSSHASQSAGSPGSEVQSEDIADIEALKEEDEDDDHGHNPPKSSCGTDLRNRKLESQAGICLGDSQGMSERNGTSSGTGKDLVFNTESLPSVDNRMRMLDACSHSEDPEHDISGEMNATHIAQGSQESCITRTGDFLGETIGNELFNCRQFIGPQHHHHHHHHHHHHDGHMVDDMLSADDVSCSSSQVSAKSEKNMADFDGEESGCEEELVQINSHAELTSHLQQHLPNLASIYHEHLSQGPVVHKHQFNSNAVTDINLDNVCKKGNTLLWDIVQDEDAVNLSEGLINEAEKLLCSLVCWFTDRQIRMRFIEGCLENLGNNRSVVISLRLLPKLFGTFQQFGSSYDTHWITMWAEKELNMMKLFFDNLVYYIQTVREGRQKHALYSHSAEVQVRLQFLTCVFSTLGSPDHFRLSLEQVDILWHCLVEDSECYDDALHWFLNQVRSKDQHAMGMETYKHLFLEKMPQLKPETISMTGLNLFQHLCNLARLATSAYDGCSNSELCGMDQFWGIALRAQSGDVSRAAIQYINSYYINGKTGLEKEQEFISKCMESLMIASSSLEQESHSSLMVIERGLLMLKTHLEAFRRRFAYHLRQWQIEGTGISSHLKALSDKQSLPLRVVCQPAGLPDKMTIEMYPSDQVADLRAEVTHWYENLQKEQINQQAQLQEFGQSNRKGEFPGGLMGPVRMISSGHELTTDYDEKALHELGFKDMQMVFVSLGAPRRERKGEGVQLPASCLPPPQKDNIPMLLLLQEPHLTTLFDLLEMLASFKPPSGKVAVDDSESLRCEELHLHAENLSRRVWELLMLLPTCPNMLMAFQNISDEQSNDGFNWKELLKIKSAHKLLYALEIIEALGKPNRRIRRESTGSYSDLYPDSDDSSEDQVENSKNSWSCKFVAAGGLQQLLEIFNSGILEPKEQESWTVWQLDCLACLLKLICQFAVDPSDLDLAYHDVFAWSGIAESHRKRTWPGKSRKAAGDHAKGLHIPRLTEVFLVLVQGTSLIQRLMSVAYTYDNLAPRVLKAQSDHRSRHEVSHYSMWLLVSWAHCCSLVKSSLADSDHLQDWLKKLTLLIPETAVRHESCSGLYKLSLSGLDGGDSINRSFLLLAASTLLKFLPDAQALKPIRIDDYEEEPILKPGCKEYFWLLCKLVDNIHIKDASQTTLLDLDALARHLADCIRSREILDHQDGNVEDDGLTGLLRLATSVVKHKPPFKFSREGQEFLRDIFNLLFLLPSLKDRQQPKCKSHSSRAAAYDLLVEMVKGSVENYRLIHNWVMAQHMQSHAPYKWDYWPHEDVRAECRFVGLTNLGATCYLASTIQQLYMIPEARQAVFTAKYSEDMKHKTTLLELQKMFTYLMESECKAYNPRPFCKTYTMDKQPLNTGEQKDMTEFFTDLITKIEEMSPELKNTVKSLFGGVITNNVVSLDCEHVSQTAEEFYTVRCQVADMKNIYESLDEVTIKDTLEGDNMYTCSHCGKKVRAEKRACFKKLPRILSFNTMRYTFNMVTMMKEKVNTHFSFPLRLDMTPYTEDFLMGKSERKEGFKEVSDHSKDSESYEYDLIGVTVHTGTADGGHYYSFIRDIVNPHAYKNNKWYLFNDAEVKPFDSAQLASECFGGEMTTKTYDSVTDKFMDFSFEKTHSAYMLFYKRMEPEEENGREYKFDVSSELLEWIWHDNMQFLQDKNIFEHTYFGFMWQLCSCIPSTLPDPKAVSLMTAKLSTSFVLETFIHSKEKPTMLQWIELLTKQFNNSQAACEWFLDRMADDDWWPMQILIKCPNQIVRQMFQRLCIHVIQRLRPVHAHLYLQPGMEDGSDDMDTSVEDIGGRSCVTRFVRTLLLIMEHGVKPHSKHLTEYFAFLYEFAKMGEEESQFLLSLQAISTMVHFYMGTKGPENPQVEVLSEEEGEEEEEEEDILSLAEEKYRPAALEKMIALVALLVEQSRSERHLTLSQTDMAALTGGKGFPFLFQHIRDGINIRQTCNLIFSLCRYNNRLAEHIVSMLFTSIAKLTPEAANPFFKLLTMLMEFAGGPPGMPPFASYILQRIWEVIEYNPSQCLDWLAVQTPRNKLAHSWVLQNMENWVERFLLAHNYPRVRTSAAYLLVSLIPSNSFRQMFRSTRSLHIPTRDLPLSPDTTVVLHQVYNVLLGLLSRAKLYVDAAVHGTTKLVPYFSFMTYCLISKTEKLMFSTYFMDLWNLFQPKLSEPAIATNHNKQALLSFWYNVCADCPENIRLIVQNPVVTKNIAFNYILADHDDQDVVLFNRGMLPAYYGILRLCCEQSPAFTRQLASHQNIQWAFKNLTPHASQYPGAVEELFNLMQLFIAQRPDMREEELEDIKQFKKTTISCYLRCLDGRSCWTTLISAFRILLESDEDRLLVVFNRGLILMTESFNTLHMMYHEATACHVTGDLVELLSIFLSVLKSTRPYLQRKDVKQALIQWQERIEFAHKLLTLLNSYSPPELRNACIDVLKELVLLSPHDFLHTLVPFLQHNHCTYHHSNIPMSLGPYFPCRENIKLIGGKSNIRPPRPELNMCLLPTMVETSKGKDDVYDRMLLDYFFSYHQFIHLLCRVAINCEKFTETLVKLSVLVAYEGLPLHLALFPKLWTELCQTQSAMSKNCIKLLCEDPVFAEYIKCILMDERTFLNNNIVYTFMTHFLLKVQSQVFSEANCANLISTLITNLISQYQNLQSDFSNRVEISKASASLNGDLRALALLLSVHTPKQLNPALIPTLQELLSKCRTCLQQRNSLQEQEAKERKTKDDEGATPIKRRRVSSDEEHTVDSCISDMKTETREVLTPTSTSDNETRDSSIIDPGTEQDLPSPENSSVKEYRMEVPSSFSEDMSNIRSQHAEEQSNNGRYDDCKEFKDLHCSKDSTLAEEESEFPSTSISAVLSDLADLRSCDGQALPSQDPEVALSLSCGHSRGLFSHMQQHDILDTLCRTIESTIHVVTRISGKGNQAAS
In short: (§1)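 Global-median-normalised Spectronaut label-free quantities were compared by unpaired t-test, and values are average log2 ratios of fragment over vehicle. Only proteins with ≥2 unique peptides were used. HEK293T lysate (495 µg per sample) was treated in triplicate with fragment at 200 µM or vehicle for 3 h and then with Biotin-Ahx-Ub-VS at 0.5 µM final for 1 h. Labelled DUBs were then NeutrAvidin-enriched, digested with LysC and trypsin, and run by diaPASEF LC-MS/MS.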

USP36 = target: T1, USP36 (UniProt Q9P275)
T1 sequence (whole entry): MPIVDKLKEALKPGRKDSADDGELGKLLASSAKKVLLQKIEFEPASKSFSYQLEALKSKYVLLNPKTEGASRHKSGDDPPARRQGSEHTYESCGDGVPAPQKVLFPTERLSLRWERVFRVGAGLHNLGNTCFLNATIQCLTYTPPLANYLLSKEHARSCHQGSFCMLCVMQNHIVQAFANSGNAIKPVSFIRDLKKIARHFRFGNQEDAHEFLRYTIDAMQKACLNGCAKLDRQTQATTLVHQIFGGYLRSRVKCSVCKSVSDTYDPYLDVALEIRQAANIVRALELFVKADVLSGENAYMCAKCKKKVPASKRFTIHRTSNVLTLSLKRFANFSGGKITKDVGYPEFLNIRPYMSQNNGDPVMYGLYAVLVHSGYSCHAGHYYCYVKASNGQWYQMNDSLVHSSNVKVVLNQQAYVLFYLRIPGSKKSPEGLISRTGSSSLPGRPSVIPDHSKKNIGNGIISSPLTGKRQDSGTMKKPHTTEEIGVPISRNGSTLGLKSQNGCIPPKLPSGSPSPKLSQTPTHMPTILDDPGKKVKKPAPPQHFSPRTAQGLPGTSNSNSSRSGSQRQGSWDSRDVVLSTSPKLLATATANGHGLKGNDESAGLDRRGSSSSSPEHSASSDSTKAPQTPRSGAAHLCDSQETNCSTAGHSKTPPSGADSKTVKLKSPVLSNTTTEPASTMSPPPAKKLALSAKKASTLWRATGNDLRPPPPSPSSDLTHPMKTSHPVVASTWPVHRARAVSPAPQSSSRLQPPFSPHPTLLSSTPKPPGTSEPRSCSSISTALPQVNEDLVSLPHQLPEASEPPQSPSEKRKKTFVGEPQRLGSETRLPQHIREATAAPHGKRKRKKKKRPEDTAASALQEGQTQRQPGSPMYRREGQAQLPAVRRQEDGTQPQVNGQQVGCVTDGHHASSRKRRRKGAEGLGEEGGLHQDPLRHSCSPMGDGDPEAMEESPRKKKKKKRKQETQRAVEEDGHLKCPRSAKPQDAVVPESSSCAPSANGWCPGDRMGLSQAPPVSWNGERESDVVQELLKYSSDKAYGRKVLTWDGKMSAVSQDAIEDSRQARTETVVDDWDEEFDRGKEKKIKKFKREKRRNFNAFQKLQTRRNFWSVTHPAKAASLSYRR
In short: as §1

USP38 = target: T2, USP38 (UniProt Q8NB14)
T2 sequence (whole entry): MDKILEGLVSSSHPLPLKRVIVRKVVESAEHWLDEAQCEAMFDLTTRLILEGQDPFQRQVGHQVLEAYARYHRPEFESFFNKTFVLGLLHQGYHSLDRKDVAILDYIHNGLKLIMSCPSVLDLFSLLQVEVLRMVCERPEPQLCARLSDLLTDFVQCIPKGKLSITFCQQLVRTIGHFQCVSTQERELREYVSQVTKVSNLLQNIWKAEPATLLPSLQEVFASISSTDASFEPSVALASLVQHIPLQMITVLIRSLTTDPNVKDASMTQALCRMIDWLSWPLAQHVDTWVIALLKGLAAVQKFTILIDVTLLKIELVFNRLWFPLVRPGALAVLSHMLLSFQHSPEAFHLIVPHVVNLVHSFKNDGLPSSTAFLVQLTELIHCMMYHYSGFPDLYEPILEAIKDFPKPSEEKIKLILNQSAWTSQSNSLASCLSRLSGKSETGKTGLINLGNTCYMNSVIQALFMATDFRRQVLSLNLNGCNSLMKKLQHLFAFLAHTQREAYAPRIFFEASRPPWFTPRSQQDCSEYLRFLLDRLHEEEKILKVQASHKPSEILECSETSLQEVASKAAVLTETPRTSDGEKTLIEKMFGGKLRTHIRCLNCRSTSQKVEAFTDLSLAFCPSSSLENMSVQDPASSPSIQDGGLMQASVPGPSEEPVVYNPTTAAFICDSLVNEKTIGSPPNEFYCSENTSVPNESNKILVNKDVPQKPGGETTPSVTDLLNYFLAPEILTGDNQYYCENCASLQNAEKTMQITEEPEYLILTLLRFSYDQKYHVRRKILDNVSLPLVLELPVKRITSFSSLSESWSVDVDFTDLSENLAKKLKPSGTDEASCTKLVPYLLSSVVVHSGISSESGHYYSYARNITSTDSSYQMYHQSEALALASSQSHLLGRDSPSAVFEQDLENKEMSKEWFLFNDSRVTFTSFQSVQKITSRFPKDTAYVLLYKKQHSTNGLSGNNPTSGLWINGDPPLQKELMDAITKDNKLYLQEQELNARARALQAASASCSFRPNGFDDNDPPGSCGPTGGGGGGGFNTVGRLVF
In short: as §1

USP39 = target: T3, USP39 (UniProt Q53GS9)
T3 sequence (whole entry): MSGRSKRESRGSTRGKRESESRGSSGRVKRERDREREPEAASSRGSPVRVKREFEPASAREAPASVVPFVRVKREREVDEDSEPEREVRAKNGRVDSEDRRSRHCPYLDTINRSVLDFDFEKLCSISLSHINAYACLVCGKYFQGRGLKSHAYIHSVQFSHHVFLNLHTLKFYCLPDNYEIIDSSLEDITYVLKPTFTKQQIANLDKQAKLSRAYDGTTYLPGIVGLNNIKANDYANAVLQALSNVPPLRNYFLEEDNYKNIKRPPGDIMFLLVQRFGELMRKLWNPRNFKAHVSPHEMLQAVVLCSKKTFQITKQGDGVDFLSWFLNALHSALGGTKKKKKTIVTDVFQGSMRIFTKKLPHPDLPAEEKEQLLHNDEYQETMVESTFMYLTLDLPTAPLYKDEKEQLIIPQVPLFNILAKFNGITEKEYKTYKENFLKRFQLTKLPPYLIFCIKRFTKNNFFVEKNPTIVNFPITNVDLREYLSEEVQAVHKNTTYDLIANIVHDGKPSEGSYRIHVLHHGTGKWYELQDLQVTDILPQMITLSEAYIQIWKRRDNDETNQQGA
In short: as §1

USP4 = target: T4, USP4 (UniProt Q13107)
T4 sequence (whole entry): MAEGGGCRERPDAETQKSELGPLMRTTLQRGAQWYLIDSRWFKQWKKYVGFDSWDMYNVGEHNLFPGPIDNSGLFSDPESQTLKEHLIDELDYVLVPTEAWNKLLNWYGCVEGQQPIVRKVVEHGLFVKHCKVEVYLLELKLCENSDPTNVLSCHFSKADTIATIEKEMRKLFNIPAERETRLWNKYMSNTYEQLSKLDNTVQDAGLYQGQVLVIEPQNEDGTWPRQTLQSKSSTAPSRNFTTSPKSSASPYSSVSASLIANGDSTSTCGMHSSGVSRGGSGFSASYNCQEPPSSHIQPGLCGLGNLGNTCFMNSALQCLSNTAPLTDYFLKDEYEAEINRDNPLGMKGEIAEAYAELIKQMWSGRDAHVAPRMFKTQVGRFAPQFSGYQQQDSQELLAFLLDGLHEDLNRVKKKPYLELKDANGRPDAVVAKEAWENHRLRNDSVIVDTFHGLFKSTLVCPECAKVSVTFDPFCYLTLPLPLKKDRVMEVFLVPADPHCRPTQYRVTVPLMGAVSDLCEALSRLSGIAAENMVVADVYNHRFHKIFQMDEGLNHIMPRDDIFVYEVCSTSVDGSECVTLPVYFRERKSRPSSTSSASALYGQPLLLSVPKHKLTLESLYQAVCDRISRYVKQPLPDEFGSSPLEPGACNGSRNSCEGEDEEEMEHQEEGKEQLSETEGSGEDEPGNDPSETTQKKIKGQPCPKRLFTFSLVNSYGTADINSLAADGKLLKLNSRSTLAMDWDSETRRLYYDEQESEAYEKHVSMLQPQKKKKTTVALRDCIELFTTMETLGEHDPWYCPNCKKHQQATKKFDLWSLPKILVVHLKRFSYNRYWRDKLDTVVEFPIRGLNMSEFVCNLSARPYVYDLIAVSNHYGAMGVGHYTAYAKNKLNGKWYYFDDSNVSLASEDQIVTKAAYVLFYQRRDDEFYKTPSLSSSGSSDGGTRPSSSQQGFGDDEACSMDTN
In short: as §1

Measured: log2 ratio of Biotin-Ahx-Ub-VS probe labelling

Cl.O=C(CCl)N1CCC(Cc2nccs2)C1 (stereo not given)
inactive: USP34 0.132 | USP36 -0.0197 | USP38 0.0569 | USP39 0.0712 | USP4 -0.165
